In assay [1] the target is Glucocorticoid receptor (Homo sapiens) (UniProt P04150). In words: qHTS assay for small molecule antagonists of glucocorticoid receptor signaling (AID 588533; active = well fitted inhibition curve with a large enough effect in the signal ratio, with a control signal flat, not every such curve was filed as active; inconclusive = small, poorly fitted or top-dose-only effect, or effect the other way, or a change in a side signal; the % refers to the signal ratio;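 note: cells stimulated with 2 nM dexamethasone as agonist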; note: potency is the fitted concentration of half-maximal effect). In short, it runs like this: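 Antagonist-mode qHTS: compound titrations added to GRE-bla HeLa cells, then dexamethasone 2 nM final; 18 h, 37 C. CCF4 FRET fluorescence normalized to dexamethasone and DMSO; IC50 from Hill fit.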

The target in assay [2] is Peroxisome proliferator-activated receptor gamma (Homo sapiens) (UniProt P37231). In words: qHTS assay for small molecule agonists of peroxisome proliferator-activated receptor gamma signaling (AID 588536; active = well fitted curve in the direction sought with a large enough effect in the signal ratio, with a control signal flat, not every such curve was filed as active; inconclusive = small, poorly fitted or top-dose-only effect, or effect the other way, or a change in a side signal; inactive = no such curve, though single readings can be large or run the other way; the % refers to the signal ratio;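 note: 0% = DMSO basal wells and 100% = rosiglitazone at 2 µM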). In short, it runs like this: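 PPAR-gamma-UAS-bla HEK293 cells in medium with 1% charcoal/dextran-treated FBS were exposed to compounds for 16 h at 37 C. Beta-lactamase activity was read with CCF4 substrate (405 nm excitation, 460/530 nm emission).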

Assay [3] in a line: qHTS assay for small molecule agonists of retinoid X receptor alpha signaling (AID 588544; calls by dose curve;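 for activation: 0% = DMSO basal wells and 100% = reference agonist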). Particulars: HEK293T RXRa-UAS-bla, beta-lactamase reporter, 18 h; 530 nm emission.
For assay [4], the target named is Retinoic acid receptor RXR-alpha (Homo sapiens) (UniProt P19793). Described as above.
The nature of assay [5]: qHTS assay for small molecule activators of the p53 signaling pathway (AID 651743; active = well fitted activation curve with a large enough effect in the signal ratio, not every such curve was filed as active; inconclusive = small, poorly fitted or top-dose-only effect, or a change in a side signal; the % refers to the signal ratio; note: potency is the fitted concentration of half-maximal effect; for activation: series mostly up to about 92 µM; % of control where 0% means no effect). Particulars: HCT-116 p53RE-bla, beta-lactamase FRET ratio, 16 h; activation: stronger effect = higher value. An outline of the steps: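 Cell-based beta-lactamase reporter (p53 response elements, HCT-116 background). After a 5-hour preincubation, cells received compound for 16 hours at 37 C; substrate development ran 2 hours at room temperature.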

Assay [6] concerns the target Tumor necrosis factor (Homo sapiens) (UniProt P01375). In words: qHTS assay to identify small molecules that stimulate Tumor Necrosis Factor-alpha (TNF-alpha) secretion (AID 651757; active = well fitted curve in the direction sought with a large enough effect in the signal ratio; inconclusive = small, poorly fitted or top-dose-only effect, or a change in a side signal; inactive = no such curve, though single readings can be large or run the other way; the % refers to the signal ratio; note: 0% is about no effect). In short, it runs like this: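 THP-1 cells (3000/well) exposed to compounds 17 hrs at 37 C. Secreted TNF-alpha detected by HTRF with cryptate- and XL665-labeled anti-TNF-alpha antibodies after 3 hr at room temperature.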

Assay [7] in a line: qHTS assay for small molecule activators of the human pregnane X receptor (PXR) signaling pathway (AID 720659; call rule not given here; note: 0% is about no effect).
Assay [8] deals with Bile acid receptor (Homo sapiens) (UniProt Q96RI1). The experiment in a line: qHTS assay for small molecule antagonists of farnesoid X receptor signaling (AID 588526; calls by dose curve; note: % is set by controls: 0 for no effect and ±100 for the full control effect). In short, it runs like this:
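Concentration-response titrations were fitted to the Hill equation for half-maximal inhibition and maximal response, with data normalised to 50 uM chenodeoxycholic acid and DMSO control wells. Cells: FXR-UAS-bla HEK293T, dialyzed FBS.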

The nature of assay [9]: qHTS assay for small molecule antagonists of retinoid X receptor alpha signaling (AID 588546).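 Note: cells stimulated with 9-cis-retinoic acid as agonist; % is set by controls: 0 for no effect and ±100 for the full control effect.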 Particulars: HEK293T RXRa-UAS-bla, beta-lactamase ratio, antagonist mode; measured here: W530 green channel, cytotoxicity proxy. An outline of the steps: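 Beta-lactamase reporter inhibition, read as CCF4 fluorescence ratio (ex 405, em 460/530 nm) after 2 h at RT. HEK293T UAS-bla cells, 2500/well, were stimulated with 9-cis-RA at 500 or 100 nM final alongside test compound for 18 h at 37 C.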

Assay [10] is described as follows: qHTS assay to identify small molecules that stimulate interleukin-8 (IL-8) secretion (AID 651758; active = well fitted activation curve with a large enough effect in the signal ratio; inconclusive = small, poorly fitted or top-dose-only effect, or effect the other way, or a change in a side signal; the % refers to the signal ratio; note: 0% is about no effect). An outline of the steps:
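THP-1, 2000 cells/well; cpd 16 h, 37 C; add cryptate + XL665 anti-IL-8 Abs; RT 1-3 h; TR-FRET read.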

Assay [11] concerns the target Estrogen receptor (Homo sapiens) (UniProt P03372). The experiment in a line: qHTS assay for small molecule antagonists of estrogen receptor alpha signaling (AID 588513; active = well fitted curve in the direction sought with a large enough effect in the signal ratio, with a control signal flat, not every such curve was filed as active; inconclusive = small, poorly fitted or top-dose-only effect, or effect the other way, or a change in a side signal; inactive = no such curve, though single readings can be large or run the other way; the % refers to the signal ratio; note: potency is the fitted concentration of half-maximal effect). An outline of the steps:
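Fluorescence from CCF4 substrate after 2 h at room temperature gave reporter activity; cells had been exposed to compound and 0.5nM 17-beta-estradiol for 18 h at 37 C. Hill-equation fitting yielded IC50 and maximal response.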

The target in assay [12] is Cytochrome P450 3A4 (Homo sapiens) (UniProt P08684). The experiment in a line: qHTS Assay for Activators of Cytochrome P450 3A4 (AID 885). Note: nearly all actives have a fitted effect of over 65% in size. An outline of the steps:
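20nM CYP3A4 + 25uM Luciferin-PPXE (=KM), 200mM KPO4; cpd 10 min RT; NADPH regen, 60 min RT; stop w/ detection buffer, 20 min; luminescence. Normalized to 57 uM ketoconazole.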

Assay [13] can be described thus: qHTS assay for small molecule agonists of the antioxidant response element (ARE) signaling pathway (AID 651741; active = well fitted activation curve with a large enough effect in the signal ratio; inconclusive = small, poorly fitted or top-dose-only effect, or effect the other way, or a change in a side signal; the % refers to the signal ratio; note: potency is the fitted concentration of half-maximal effect; for activation: % of control where 0% means no effect). In short, it runs like this: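 Compounds in DMSO are pinned onto HepG2 ARE-bla cells (2,000/well) that were preincubated 5 h; plates stay 16 h at 37 C, then beta-lactamase activity is detected with LiveBLAzer B/G substrate by fluorescence.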
Assay [14] concerns the target 3',5'-cyclic-AMP phosphodiesterase 4B (Homo sapiens) (UniProt Q07343). In words: qHTS Assay for Inhibitors of PDE-IV (AID 607; active = well fitted activation curve with a large enough effect in the main read-out, with a control signal flat, not every such curve was filed as active; inconclusive = small, poorly fitted or top-dose-only effect, or effect the other way, or a change in a side signal; note: % of control where 0% means no effect). An outline of the steps:
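ACTOne HEK293 cells carry a modified cAMP-gated CNG channel and express endogenous PDE4; plated 1000 cells/well, compounds up to 22.9 uM final. Membrane-potential dye fluorescence (ex 535/em 590) was read; parental cells received 10 uM forskolin + 100 uM RO 20-1724.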

For assay [15], the target named is Glucocorticoid receptor (Homo sapiens) (UniProt P04150). The experiment in a line: GR-EFC Redistribution (AID 451; calls by dose curve; note: potency is the fitted concentration of half-maximal effect). Particulars: CHO-K1 GR-EFC translocation, beta-gal luminescence, 2 h. An outline of the steps: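 CHO-K1 cells stably expressing nuclear-localized β-gal enzyme acceptor and GR fused C-terminally to the enzyme donor fragment; ligand-driven nuclear translocation restores β-gal by complementation. Compounds titrated up to 46 uM final, 2 h at 37 °C; luminescence read.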

Assay [16] has as its target Guanine nucleotide-binding protein G(i) subunit alpha-1 (Homo sapiens) (UniProt P63096). The experiment in a line: qHTS Assay for Inhibitors of RGS12 GoLoco Motif Activity (Green Fluorophore) (AID 879).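 Note: 0% = labeled peptide with Gαi1 and full inhibition = labeled peptide alone without protein; negative values mean loss of peptide binding seen as reduced polarization.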 In short, it runs like this: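 Fluorescence polarization assay: 50 nM Gαi1 with 10 nM FITC-labeled RGS12 GoLoco peptide in 10 mM Tris pH 7.5, 150 mM NaCl, 0.1 mM GDP, 0.05% NP40, 10 min at room temperature with compound.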

Assay [17] addresses Pyruvate kinase (Leishmania mexicana) (UniProt Q27686). The experiment in a line: qHTS Validation Assay for Inhibitors of Leishmania Mexicana Pyruvate Kinase (AID 945). Note: potency is the fitted concentration of half-maximal effect. In short, it runs like this: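 Luminescent ATP detection (PKLight) after a 1 h room-temperature reaction of 0.2 nM LmPYK E451W mutant with 0.5 mM PEP and 0.1 mM ADP at pH 7.2. Activity is normalized to DMSO-only control wells.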

Assay [18] deals with Pyruvate kinase PKM (Homo sapiens) (UniProt P14618). The experiment in a line: qHTS Assay for Activators of Human Muscle Pyruvate Kinase (AID 954; active = well fitted curve in the direction sought with a large enough effect, not every such curve was filed as active; inconclusive = small, poorly fitted or top-dose-only effect, or effect the other way, or another doubt; inactive = no such curve, though single readings can be large or run the other way;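 note: 0% = uninhibited enzyme and -100% = no enzyme or full thiadiazolimine inhibition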). In short, it runs like this: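 Luminescence from a luciferase ATP-detection/stop reagent reported PKM2 activity. Reactions contained 0.1 nM purified human enzyme, 0.5 mM PEP, 0.1 mM ADP and 7 mM MgCl2 at pH 7.2, run 1 h at RT.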

The target of assay [19] is Alpha-galactosidase A (Homo sapiens) (UniProt P06280). The experiment in a line: Counterscreen for Glucocerebrosidase Inhibitors: qHTS Assay for Human alpha-Galactosidase at pH 4.5 (AID 992). Note: 0% is about no effect. An outline of the steps:
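Enzyme at 2 nM final was combined with compound (0.7 nM to 77 uM) and 80 uM 4-methylumbelliferyl alpha-D-galactopyranoside in 50 mM citric acid, 0.005% Tween-20, pH 4.5. After 20 min at room temperature, fluorescence was read (Ex 365/Em 440 nm); AC50 came from Hill fits.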

Assay [20] deals with alpha-glucosidase (Oryza sativa, rice) (UniProt Q653V4). In words: Counterscreen for Glucocerebrosidase Inhibitors: qHTS Assay for Rice alpha-Glucosidase at pH 5.0 (AID 997).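 Note: 0% = full activity with enzyme and -100% = basal without enzyme.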 In short, it runs like this:
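Rice alpha-glucosidase (4 nM final) with 400 uM 4-methylumbelliferyl-alpha-D-glucopyranoside in citrate buffer pH 5.0, 20 min at room temperature, stopped at pH 10; fluorescence 365/440 nm, compounds 0.7 nM–77 uM, AC50 from Hill fits.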

“And” between values parts separate entries of the source, which are not always exact repeats. Equal entries are not always repeated. The source made the active and inactive calls. Unless noted, calls come from the whole dose curve; as a rule, active = well fitted curve in the direction sought with a large enough effect; inconclusive = small, poorly fitted or top-dose-only effect, or another doubt; inactive = no such curve, though single readings can be large; an effect the other way counts as inactive or inconclusive.

Sequence of Guanine nucleotide-binding protein G(i) subunit alpha-1 (Homo sapiens) (P63096 whole entry, looked up): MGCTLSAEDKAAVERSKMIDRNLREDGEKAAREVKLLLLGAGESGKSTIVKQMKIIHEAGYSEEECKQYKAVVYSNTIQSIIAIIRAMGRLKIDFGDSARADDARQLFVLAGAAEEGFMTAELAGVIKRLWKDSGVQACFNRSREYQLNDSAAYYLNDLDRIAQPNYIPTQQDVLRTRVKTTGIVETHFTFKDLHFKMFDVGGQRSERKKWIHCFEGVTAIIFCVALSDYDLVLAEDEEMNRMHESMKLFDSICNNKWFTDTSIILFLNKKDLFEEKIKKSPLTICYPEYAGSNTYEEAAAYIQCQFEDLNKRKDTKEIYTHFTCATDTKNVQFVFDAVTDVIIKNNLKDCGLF
Sequence of Peroxisome proliferator-activated receptor gamma (Homo sapiens) (P37231 whole entry, looked up): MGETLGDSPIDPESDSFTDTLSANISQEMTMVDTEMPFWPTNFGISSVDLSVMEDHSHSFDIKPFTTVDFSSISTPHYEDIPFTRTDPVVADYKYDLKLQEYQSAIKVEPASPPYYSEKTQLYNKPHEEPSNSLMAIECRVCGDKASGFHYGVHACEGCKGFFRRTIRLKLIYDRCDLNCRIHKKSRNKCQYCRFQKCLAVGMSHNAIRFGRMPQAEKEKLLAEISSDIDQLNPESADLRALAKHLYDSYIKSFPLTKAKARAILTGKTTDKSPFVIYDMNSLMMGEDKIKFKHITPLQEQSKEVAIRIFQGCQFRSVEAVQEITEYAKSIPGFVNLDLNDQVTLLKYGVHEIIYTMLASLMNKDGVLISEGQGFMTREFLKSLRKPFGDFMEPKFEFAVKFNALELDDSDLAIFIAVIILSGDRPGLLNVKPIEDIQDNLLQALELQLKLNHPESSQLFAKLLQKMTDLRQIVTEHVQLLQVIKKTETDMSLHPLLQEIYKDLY
Sequence of Tumor necrosis factor (Homo sapiens) (P01375 whole entry, looked up): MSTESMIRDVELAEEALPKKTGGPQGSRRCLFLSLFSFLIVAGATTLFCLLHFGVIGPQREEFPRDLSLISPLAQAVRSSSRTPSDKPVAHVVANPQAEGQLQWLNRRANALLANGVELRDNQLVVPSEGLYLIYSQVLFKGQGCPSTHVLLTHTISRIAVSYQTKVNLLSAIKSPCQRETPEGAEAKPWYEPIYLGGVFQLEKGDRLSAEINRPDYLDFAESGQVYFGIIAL
Sequence of Retinoic acid receptor RXR-alpha (Homo sapiens) (P19793 whole entry, looked up): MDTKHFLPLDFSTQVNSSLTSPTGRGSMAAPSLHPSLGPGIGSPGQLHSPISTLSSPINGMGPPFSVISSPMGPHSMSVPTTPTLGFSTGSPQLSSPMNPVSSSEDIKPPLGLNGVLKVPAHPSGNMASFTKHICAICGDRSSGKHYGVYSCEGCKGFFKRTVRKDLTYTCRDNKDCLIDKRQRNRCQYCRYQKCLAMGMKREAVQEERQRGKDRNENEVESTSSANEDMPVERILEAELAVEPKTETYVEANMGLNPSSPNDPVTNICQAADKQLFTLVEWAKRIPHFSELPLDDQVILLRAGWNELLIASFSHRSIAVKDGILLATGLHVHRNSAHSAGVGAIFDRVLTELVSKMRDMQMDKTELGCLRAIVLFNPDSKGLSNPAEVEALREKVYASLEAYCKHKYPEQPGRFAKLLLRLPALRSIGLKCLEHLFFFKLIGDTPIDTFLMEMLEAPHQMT
Sequence of Pyruvate kinase PKM (Homo sapiens) (P14618 whole entry, looked up): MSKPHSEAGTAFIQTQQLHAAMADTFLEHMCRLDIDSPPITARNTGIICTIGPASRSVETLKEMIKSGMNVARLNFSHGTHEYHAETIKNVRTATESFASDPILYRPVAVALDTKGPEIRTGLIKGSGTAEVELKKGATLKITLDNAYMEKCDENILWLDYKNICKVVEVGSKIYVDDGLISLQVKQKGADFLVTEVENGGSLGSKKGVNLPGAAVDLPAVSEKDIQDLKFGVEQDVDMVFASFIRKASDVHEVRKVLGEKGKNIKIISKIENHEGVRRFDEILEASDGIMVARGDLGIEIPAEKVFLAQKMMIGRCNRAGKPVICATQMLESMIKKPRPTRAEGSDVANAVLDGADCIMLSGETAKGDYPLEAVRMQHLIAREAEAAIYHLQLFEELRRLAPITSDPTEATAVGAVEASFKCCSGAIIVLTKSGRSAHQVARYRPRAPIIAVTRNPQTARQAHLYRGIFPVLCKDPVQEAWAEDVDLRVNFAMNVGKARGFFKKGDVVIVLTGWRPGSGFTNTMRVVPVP
Sequence of Glucocorticoid receptor (Homo sapiens) (P04150 whole entry, looked up, the tested form may be a part): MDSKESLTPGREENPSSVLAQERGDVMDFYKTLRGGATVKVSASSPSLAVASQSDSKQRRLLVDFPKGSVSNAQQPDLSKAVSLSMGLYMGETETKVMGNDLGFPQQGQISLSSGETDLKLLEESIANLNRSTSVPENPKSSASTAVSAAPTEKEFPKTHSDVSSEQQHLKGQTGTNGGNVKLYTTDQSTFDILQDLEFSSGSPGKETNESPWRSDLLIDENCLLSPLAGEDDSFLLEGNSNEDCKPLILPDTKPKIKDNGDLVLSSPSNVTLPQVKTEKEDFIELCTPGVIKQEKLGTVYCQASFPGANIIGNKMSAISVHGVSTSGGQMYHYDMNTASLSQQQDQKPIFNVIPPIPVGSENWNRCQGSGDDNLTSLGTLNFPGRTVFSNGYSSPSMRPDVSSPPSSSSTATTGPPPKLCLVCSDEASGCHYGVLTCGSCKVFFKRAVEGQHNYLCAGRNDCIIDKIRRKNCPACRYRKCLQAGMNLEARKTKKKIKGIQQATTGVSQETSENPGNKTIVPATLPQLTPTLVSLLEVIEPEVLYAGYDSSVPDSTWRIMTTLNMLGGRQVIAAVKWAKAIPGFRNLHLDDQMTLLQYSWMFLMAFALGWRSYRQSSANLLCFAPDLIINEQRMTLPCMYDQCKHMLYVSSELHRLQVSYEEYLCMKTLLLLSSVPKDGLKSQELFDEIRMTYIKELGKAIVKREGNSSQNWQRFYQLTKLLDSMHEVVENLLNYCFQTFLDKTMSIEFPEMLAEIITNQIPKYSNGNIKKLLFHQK
Sequence of Alpha-galactosidase A (Homo sapiens) (P06280 whole entry, looked up): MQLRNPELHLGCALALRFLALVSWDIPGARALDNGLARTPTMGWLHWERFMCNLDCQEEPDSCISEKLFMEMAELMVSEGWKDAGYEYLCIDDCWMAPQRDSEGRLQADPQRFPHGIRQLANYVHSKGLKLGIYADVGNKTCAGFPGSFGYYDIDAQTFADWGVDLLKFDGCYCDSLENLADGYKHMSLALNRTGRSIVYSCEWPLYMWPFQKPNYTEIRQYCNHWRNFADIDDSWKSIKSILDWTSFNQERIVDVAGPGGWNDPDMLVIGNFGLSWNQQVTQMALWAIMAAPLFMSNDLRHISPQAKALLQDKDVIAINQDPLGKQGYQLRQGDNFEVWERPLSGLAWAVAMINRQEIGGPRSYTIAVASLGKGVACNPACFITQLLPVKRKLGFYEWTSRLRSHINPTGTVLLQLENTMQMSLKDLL
Sequence of Estrogen receptor (Homo sapiens) (P03372 whole entry, looked up): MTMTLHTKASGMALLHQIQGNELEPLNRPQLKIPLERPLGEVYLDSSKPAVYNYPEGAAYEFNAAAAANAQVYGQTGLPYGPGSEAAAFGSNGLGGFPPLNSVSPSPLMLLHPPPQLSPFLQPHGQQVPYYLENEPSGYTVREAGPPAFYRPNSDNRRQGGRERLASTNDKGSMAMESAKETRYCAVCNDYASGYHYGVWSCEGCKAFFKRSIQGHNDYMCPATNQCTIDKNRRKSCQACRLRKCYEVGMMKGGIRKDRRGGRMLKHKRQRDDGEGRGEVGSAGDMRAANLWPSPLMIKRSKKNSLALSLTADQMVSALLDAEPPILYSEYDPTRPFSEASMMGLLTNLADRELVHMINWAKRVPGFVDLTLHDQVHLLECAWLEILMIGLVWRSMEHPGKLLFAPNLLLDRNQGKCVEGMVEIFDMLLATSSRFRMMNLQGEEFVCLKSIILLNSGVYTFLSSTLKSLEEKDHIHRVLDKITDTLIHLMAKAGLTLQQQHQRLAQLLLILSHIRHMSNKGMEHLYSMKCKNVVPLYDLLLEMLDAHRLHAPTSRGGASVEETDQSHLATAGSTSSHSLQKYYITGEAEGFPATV
Sequence of Cytochrome P450 3A4 (Homo sapiens) (P08684 whole entry, looked up): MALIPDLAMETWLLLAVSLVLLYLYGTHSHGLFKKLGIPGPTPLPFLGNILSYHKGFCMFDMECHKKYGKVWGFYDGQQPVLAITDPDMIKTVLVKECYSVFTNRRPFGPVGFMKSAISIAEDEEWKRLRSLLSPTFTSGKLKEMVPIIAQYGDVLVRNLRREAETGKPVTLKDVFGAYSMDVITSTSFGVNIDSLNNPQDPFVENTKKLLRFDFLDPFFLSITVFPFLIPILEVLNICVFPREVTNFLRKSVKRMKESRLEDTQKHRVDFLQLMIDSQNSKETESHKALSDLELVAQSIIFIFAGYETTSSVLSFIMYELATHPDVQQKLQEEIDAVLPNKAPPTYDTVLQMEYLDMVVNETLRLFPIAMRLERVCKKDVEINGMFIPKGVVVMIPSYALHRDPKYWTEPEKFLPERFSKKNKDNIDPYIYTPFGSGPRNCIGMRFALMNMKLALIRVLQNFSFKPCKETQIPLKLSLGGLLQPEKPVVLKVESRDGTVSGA
Sequence of Bile acid receptor (Homo sapiens) (Q96RI1 whole entry, looked up): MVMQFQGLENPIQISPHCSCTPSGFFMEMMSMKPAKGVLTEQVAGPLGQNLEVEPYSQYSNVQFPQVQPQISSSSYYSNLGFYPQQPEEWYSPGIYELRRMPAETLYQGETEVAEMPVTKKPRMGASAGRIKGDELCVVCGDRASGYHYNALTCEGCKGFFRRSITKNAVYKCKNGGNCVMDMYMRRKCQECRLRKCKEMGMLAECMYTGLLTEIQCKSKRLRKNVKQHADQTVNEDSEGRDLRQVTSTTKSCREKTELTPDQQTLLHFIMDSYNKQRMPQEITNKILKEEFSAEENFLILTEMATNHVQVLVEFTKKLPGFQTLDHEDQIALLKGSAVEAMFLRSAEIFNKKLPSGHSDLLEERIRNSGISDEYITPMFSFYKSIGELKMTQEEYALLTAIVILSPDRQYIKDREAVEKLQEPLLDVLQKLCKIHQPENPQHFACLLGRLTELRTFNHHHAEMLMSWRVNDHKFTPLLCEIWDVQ

As to `O=Cc1ccc(Cl)c(Cl)c1`, the Potency result in [1] is “inactive”. The compound was classed as inactive in assay [2], in assay [4], in [6] and in assay [7]. Moreover, the max response in [3] turned out to be 2.17%. Besides, the activation in assay [5] was -1.08% (inactive).

Consider `CC(=O)Nc1ccc(C(=O)CCl)cc1`, for which the Potency is 39.8 µM (active) in assay [1] and 31.6 µM (active) in assay [5].

For `C=C(C)c1ccccc1`, the Potency entry in assay [8] was “inactive”. For the same compound, the max response in assay [3] was -11%; in assay [9], -0.247%. For the same compound, the result in assay [4], in assay [6], in [10] and in [7] was inactive. The activation in [5] was -1.34% (inactive).

As for `ClC1=C(Cl)C(Cl)(Cl)C(Cl)=C1Cl`, the Potency entry in assay [11] was “inactive”. Further, the call in assay [2], in assay [4], in assay [6] and in assay [7] was inactive. Besides, the max response in [3] is -6.21% and -5.28%; in assay [9] it was 5.17% and -3.52%.

`Nc1ccc2cc3ccccc3cc2c1`: the Potency result in [12] is “inactive”. Moreover, the Potency in assay [13] was 2.37 µM (active).

For `Cc1ccc(S(=O)(=O)Oc2ccc(N=Nc3ccc(-c4ccc(N=Nc5c(O)ccc6cc(S(=O)(=O)O)cc(S(=O)(=O)O)c56)c(C)c4)cc3C)cc2)cc1`, the Potency entry in assay [12], in [8] and in assay [1] was “inactive” in each case. In addition, the values for the max response in [3] and in assay [9] were -16.1% and -21.4%, respectively. The compound was classed as inactive in assay [4] and in [7]. In addition, the activation in [5] is 1.02% (inactive).

`Cc1cc(Nc2ccc(O)cc2)ccc1N`: the Potency result in assay [12] and in assay [8] was “inactive” throughout. Further, the max response is -10.3% in assay [3] and -15.7% in assay [9]. Also, the call in [4] and in assay [7] was inactive.

In the case of `CO[C@H]1/C=C/O[C@@]2(C)Oc3c(C)c(O)c4c(O)c(c5c(c4c3C2=O)NC2(CCN(CC(C)C)CC2)N=5)=NC(=O)/C(C)=C\C=C\[C@H](C)[C@H](O)[C@@H](C)[C@@H](O)[C@@H](C)[C@H](OC(C)=O)[C@@H]1C`, the Potency entry in [12], in assay [11], in assay [8] and in [1] was “inactive” each time. Moreover, the activation in [5] was -4.17% (inactive).

On to `O=C=Nc1ccc(Cc2ccc(N=C=O)cc2)cc1`, for which the Potency entry in [12], in assay [8], in assay [1] and in assay [13] was “inactive” each time. Moreover, the max response in assay [3] was -1.3% and -4.07%; in [9] it was -3.54% and -5.83%. The outcome in assay [4], in assay [6], in [10] and in assay [7] was inactive. In addition, the activation in [5] was 6.25% (inactive) and 1.32% (inactive).

With `O=C1OC2(c3cc(Br)c(O)c(Br)c3Oc3c2cc(Br)c(O)c3Br)c2c(Cl)c(Cl)c(Cl)c(Cl)c21`, the Potency entry in [12] and in assay [11] was “inactive” in each case. Besides, the compound was classed as inactive in assay [2] and in assay [10]. In addition, the max response in assay [9] worked out at 20.8%. Besides, the Potency in assay [13] was 66.8 µM (active).

In the case of `CC/C(=C(\c1ccccc1)c1ccc(OCCN(C)C)cc1)c1ccc(O)cc1`, the call in [6] was inactive.

For the compound `C/C=C1\C(=O)C[C@H]2[C@@H]3CCC4=CC(=O)CC[C@]4(C)[C@H]3CC[C@]12C`, the Potency in assay [13] was 2.98 µM (active). Further, the outcome in assay [6] was inactive.

In the case of `O=C1OC(O)C(C(Cl)Cl)=C1Cl` (stereo not drawn), the max response in assay [9] was -8.4%. The Potency in assay [13] was 29.8 µM (active). Further, in assay [5], the activation is -1.76% (inactive). In [7], the result was inactive.

As to `CCC(C)Nc1ccc(NC(C)CC)cc1` (stereo not drawn), in assay [12], the Potency result is “inactive”. Besides, the figures for the Potency in assay [11] and in assay [1] were 6.31 µM [inconclusive] (active) and 35.5 µM (active), respectively. In addition, the max response in assay [9] is -40%.

With `COc1cc2c(c(OC)c1OC)-c1ccc(OC)c(=O)cc1[C@H](NC(C)=O)CC2`, the Potency result in [14] is “inactive”.

As for `CC[C@]1(O)C[C@H]2CN(CCc3c([nH]c4ccccc34)[C@](C(=O)OC)(c3cc4c(cc3OC)N(C)[C@@H]3[C@](O)(C(=O)OC)[C@H](OC(C)=O)[C@]5(CC)C=CCN6CC[C@]43[C@@H]65)C2)C1`, the Potency in assay [15] was > 46 µM (inactive). Also, the Potency result in assay [14] and in [17] was “inactive” each time. Further, the compound was called inactive in assay [16], in [18], in assay [19] and in assay [20].

Regarding `CN1CCc2cc(O)c(O)cc2[C@H](c2ccccc2)C1`, the Potency in assay [15] is > 46 µM (inactive). Besides, the Potency entry in [14] and in assay [17] was “inactive” throughout. Also, the outcome in [16], in [18], in assay [19] and in [20] was inactive.

On to `COC(=O)[C@@H](NC(=O)c1cc(-c2ccccc2)nc2ccccc12)c1ccccc1`, for which the Potency in assay [15] was > 46 µM (inactive).

In the case of `FC(F)(F)c1cc(CO[C@@H]2CCCN[C@H]2c2ccccc2)cc(C(F)(F)F)c1`, the Potency in assay [15] was > 46 µM (inactive). Besides, the result in assay [16], in assay [18], in assay [19] and in assay [20] was inactive. The Potency entry in [17] is “inactive”.

With `C[C@H](O)[C@@H]1C(=O)N2C(C(=O)O)=C(SCCN=CN)C[C@@H]12`, in assay [14], the Potency entry was “inactive”.

For `O=C(/C=C\c1ccc(O)cc1)c1ccc(O)cc1O`, the Potency in assay [15] was > 46 µM (inactive); in assay [17], 12.6 µM (active). For the same compound, the Potency entry in assay [14] was “inactive”. In addition, the outcome in assay [16], in assay [18], in [19] and in assay [20] was inactive.

These data come from PubChem BioAssay (NCATS).
